Experimental data published in PubChem BioAssay (NCI).
Compounds without any hit were thinned out: in the full panel of roughly 83,000, 20% have a hit.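 Step 1: grow cells in 96-well plates. Step 2: add test compound at a single concentration. Step 3: incubate 48 h. Step 4: record percent growth.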 Unmarked numbers belong to inactive results. The source made the active and inactive calls. How the source made its calls: active means growth percent below 10; inactive means the rest.

Assays:
Assay in all cases: NCI-60 one-dose screen, 48 h (100 = growth as untreated, 0 = no growth, -100 = all killed)
Settings in all cases: 10 µM unless noted
NCI-H23 lung = system: NCI-H23 lung
NCI-H226 lung = system: NCI-H226 lung
NCI-H322M lung = system: NCI-H322M lung
HOP-62 NSCLC = system: HOP-62 NSCLC
NCI-H460 lung = system: NCI-H460 lung
HOP-92 NSCLC = system: HOP-92 NSCLC
NCI-H522 lung = system: NCI-H522 lung
A549/ATCC NSCLC = system: A549/ATCC NSCLC
786-0 renal = system: 786-0 renal
COLO 205 colon = system: COLO 205 colon
DU-145 prostate = system: DU-145 prostate
K-562 leukemia = system: K-562 leukemia
MALME-3M melanoma = system: MALME-3M melanoma
MDA-MB-231 breast = system: MDA-MB-231 breast
RXF 393 renal = system: RXF 393 renal
SF-268 CNS = system: SF-268 CNS
SF-295 CNS = system: SF-295 CNS
SF-539 CNS = system: SF-539 CNS
UACC-257 melanoma = system: UACC-257 melanoma
M14 melanoma = system: M14 melanoma

Compound: CS(=O)(=O)c1ccc(-n2nc(C(=O)NCc3ccccc3)cc2-c2ccc(Cl)cc2)cc1
- growth (NCI-H23 lung): 89.9%
- growth (NCI-H226 lung): 85%
- growth (NCI-H322M lung): 88.1%
- growth (HOP-62 NSCLC): 106%
- growth (NCI-H460 lung): 71.2%
- growth (HOP-92 NSCLC): 88.1%
- growth (NCI-H522 lung): 58.7%
- growth (A549/ATCC NSCLC): 70%
- growth (786-0 renal): 71%
- growth (COLO 205 colon): 107%
- growth (DU-145 prostate): 91.4%
- growth (K-562 leukemia): 49.4%
- growth (MALME-3M melanoma): 112%
- growth (MDA-MB-231 breast): 96.3%
- growth (RXF 393 renal): 94.9%
- growth (SF-268 CNS): 82.2%
- growth (SF-295 CNS): 73.6%
- growth (SF-539 CNS): 99.4%
- growth (UACC-257 melanoma): 98.9%
- growth (M14 melanoma): 93.9%

Compound: CC(C)(C)OC(=O)N1C/C(=C\c2ccc(F)cc2)C(=O)/C(=C/c2ccc(F)cc2)C1
- growth (NCI-H23 lung): -77.7% (active)
- growth (NCI-H226 lung): -43.8% (active)
- growth (NCI-H322M lung): 29.6%
- growth (HOP-62 NSCLC): 14.6%
- growth (NCI-H460 lung): 1.19% (active)
- growth (HOP-92 NSCLC): -30.5% (active)
- growth (NCI-H522 lung): -89% (active)
- growth (A549/ATCC NSCLC): 35.3%
- growth (786-0 renal): -74.8% (active)
- growth (COLO 205 colon): -47.2% (active)
- growth (DU-145 prostate): 9.97% (active)
- growth (K-562 leukemia): 9.9% (active)
- growth (MALME-3M melanoma): -75.5% (active)
- growth (MDA-MB-231 breast): -54.4% (active)
- growth (RXF 393 renal): -88.1% (active)
- growth (SF-268 CNS): -46.1% (active)
- growth (SF-295 CNS): -75.1% (active)
- growth (SF-539 CNS): -98.3% (active)
- growth (UACC-257 melanoma): -42.1% (active)
- growth (M14 melanoma): -71.5% (active)

Compound: COc1cc(CNC(=O)C[C@H](C)CCC=C(C)C)ccc1OCc1cn(-c2ccc(Cl)cc2Cl)nn1
- growth (NCI-H23 lung): 56.6%
- growth (NCI-H226 lung): 66.4%
- growth (NCI-H322M lung): 95.2%
- growth (HOP-62 NSCLC): 11.3%
- growth (NCI-H460 lung): 75.1%
- growth (HOP-92 NSCLC): -3.27% (active)
- growth (NCI-H522 lung): 55.4%
- growth (A549/ATCC NSCLC): 59.4%
- growth (786-0 renal): 38.9%
- growth (COLO 205 colon): 105%
- growth (DU-145 prostate): 90.5%
- growth (K-562 leukemia): 81.4%
- growth (MALME-3M melanoma): 79.3%
- growth (MDA-MB-231 breast): 59.7%
- growth (RXF 393 renal): 14.1%
- growth (SF-268 CNS): 52.3%
- growth (SF-295 CNS): 41.8%
- growth (SF-539 CNS): 66.9%
- growth (UACC-257 melanoma): 92%
- growth (M14 melanoma): 102%

Compound: CCCCN1C(=O)/C(=C\C(=O)c2cc3ccccc3oc2=O)c2ccccc21
- growth (NCI-H23 lung): 79%
- growth (NCI-H226 lung): 88.5%
- growth (NCI-H322M lung): 99.4%
- growth (HOP-62 NSCLC): 92.3%
- growth (NCI-H460 lung): 86.4%
- growth (HOP-92 NSCLC): 63.7%
- growth (NCI-H522 lung): -19.9% (active)
- growth (A549/ATCC NSCLC): 106%
- growth (786-0 renal): 75%
- growth (COLO 205 colon): -20.5% (active)
- growth (DU-145 prostate): 85.8%
- growth (K-562 leukemia): -36.9% (active)
- growth (MALME-3M melanoma): 69%
- growth (MDA-MB-231 breast): 48.2%
- growth (RXF 393 renal): 60.1%
- growth (SF-268 CNS): 87.5%
- growth (SF-295 CNS): 101%
- growth (SF-539 CNS): 80.2%
- growth (UACC-257 melanoma): 105%
- growth (M14 melanoma): 53.5%

Compound: Cc1nn(-c2ccccc2)c2nc(C)n(C(=O)N/N=C/c3cccc([N+](=O)[O-])c3)c(=O)c12
- growth (NCI-H23 lung): 77.7%
- growth (NCI-H226 lung): 105%
- growth (NCI-H322M lung): 91.7%
- growth (HOP-62 NSCLC): 98.6%
- growth (NCI-H460 lung): 93.7%
- growth (HOP-92 NSCLC): 103%
- growth (NCI-H522 lung): 47.4%
- growth (A549/ATCC NSCLC): 83.7%
- growth (786-0 renal): 108%
- growth (COLO 205 colon): 117%
- growth (DU-145 prostate): 99.9%
- growth (K-562 leukemia): 62%
- growth (MALME-3M melanoma): -10.2% (active)
- growth (MDA-MB-231 breast): 94.7%
- growth (RXF 393 renal): 115%
- growth (SF-268 CNS): 101%
- growth (SF-295 CNS): 101%
- growth (SF-539 CNS): 105%
- growth (UACC-257 melanoma): 78.4%
- growth (M14 melanoma): 80.4%

Compound: COc1ccc2c(c1)C(Sc1ccc(Br)cc1)c1c(nc(N)c(C#N)c1N)O2 (stereo not given)
- growth (NCI-H23 lung): 79.1%
- growth (NCI-H226 lung): 83.1%
- growth (NCI-H322M lung): 84.2%
- growth (HOP-62 NSCLC): 93.7%
- growth (NCI-H460 lung): 82.4%
- growth (HOP-92 NSCLC): 111%
- growth (NCI-H522 lung): 77.1%
- growth (A549/ATCC NSCLC): 89.7%
- growth (786-0 renal): 83%
- growth (COLO 205 colon): 90%
- growth (DU-145 prostate): 95.4%
- growth (K-562 leukemia): 69.1%
- growth (MALME-3M melanoma): 85.2%
- growth (MDA-MB-231 breast): 79.2%
- growth (RXF 393 renal): 67.6%
- growth (SF-268 CNS): 75.2%
- growth (SF-295 CNS): 81.1%
- growth (SF-539 CNS): 88.8%
- growth (UACC-257 melanoma): 103%
- growth (M14 melanoma): 85.6%

Compound: COc1cc(CNC(=O)[C@]23CCC(C)(C)CC2C2=CCC4[C@@]5(C)CCC(OC(C)=O)C(C)(C)C5CC[C@@]4(C)[C@]2(C)CC3)ccc1OCc1cn(-c2ccc(Cl)cc2Cl)nn1 (stereo not given in full)
- growth (NCI-H23 lung): 99%
- growth (NCI-H226 lung): 94.8%
- growth (NCI-H322M lung): 94.1%
- growth (HOP-62 NSCLC): 105%
- growth (NCI-H460 lung): 105%
- growth (HOP-92 NSCLC): 116%
- growth (NCI-H522 lung): 88.9%
- growth (A549/ATCC NSCLC): 93.1%
- growth (786-0 renal): 107%
- growth (COLO 205 colon): 118%
- growth (DU-145 prostate): 116%
- growth (K-562 leukemia): 85.5%
- growth (MALME-3M melanoma): 99%
- growth (MDA-MB-231 breast): 88.8%
- growth (RXF 393 renal): 116%
- growth (SF-268 CNS): 110%
- growth (SF-295 CNS): 100%
- growth (SF-539 CNS): 101%
- growth (UACC-257 melanoma): 88.6%
- growth (M14 melanoma): 98.2%

Compound: COc1sc(/C=N/NC(=O)c2[nH]c3ccc(Br)cc3c2-c2ccccc2)cc1Cl
- growth (NCI-H23 lung): -41.9% (active)
- growth (NCI-H226 lung): -17.8% (active)
- growth (NCI-H322M lung): 13.3%
- growth (HOP-62 NSCLC): -27% (active)
- growth (NCI-H460 lung): 1.26% (active)
- growth (HOP-92 NSCLC): -7.87% (active)
- growth (NCI-H522 lung): -39% (active)
- growth (A549/ATCC NSCLC): -20.2% (active)
- growth (786-0 renal): -49.8% (active)
- growth (COLO 205 colon): -60.9% (active)
- growth (DU-145 prostate): -63.2% (active)
- growth (K-562 leukemia): 9.98% (active)
- growth (MALME-3M melanoma): 18.1%
- growth (MDA-MB-231 breast): -68% (active)
- growth (RXF 393 renal): -25.7% (active)
- growth (SF-268 CNS): -17.2% (active)
- growth (SF-295 CNS): -40.6% (active)
- growth (SF-539 CNS): -85.3% (active)
- growth (UACC-257 melanoma): 29%
- growth (M14 melanoma): -3.6% (active)
